Screening data as filed in PubChem.
Sampled rows, rich in hits. Any-hit rate of the full collection: about 3.5%.
MITF inh – blocks human microphthalmia-associated transcription factor. O75030. AlphaScreen MITF homodimerization, bead proximity signal. inhibition, % at 2.6 µM. 650,000 tested, 0.91% active; in the data active means inhibition above about 50%;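 further: 0% = vehicle wells with protein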
TEAD-YAP inh – TEAD-YAP interaction inhibition | inhibition, % at 9.12 µM | HEK-TIYL cells, TEAD-Gal4/YAP UAS-luciferase luminescence | AID 1259422 | 640,000 tested, 1.4% active; in the data active means inhibition above about 32%;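 further: 0% = median of test compound wells and 100% = reference inhibitor wells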
GPR151 activ – human GPR151 activation; Q8TDV0; PathHunter beta-arrestin GPR151 cells, luminescence; activation, % at 11.2 µM; 650,000 tested, 1% active; in the data active means activation above about 4.9%;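 further: 0% = median of compound wells and 100% = cells with positive control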
FBW7 activator – human FBW7 E3 ligase activation, primary screen. Q969H0. AlphaScreen FBW7–phospho-cyclin E peptide binding, activator screen. normalized activity (activation), % at 26.1 µM. 650,000 tested, 0.13% active. AID 1259310; in the data active means normalized activity above about 1.9%;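 further: purified mutant Fbw7 with reduced substrate affinity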
GPR151 confirm – confirmation of human GPR151 activators | shares compounds with GPR151 activ | GPR151 PathHunter beta-arrestin cells, luminescence, 90 min; % of EA-reagent control over plate median | 6,700 tested, under 10 active | activation, % at 11.2 µM;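 active means mean percent activation across replicates above the confirmation screen cutoff of 4.91%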
GPR119 ag – GPR119 activation, counter-screen for GPR151 activators | activation, % at 11.2 µM | shares compounds with GPR151 activ | 6,700 tested, 0.3% active | GPR119 PathHunter beta-arrestin cells, luminescence, 90 min; 0 = compound-well median, 100 = enzyme-acceptor control | AID 1508611;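 active means mean percent activation in the counterscreen above 29.09%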;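 further: counterscreen on off-target GPR119 to flag nonselective hits from the GPR151 activator screen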
Target sequence (Q8TDV5 whole entry, looked up): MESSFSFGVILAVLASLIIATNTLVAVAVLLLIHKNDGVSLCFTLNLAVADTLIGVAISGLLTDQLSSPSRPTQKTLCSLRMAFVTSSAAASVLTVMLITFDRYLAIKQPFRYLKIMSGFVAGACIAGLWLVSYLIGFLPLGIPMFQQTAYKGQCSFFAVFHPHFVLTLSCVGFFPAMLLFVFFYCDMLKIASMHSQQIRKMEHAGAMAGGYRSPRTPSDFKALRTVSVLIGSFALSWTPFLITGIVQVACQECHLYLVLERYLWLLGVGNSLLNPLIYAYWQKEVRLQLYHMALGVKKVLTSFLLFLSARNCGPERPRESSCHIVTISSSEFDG
Active calls of the source: *; ! = not active in a repeat.

For COc1ccc(Br)cc1S(=O)(=O)N1CCN(c2ccc(N3CCCC3)nn2)CC1 the results were MITF inh 3, TEAD-YAP inh 7, GPR151 activ 7.7*, FBW7 activator 0, GPR151 confirm 1 and GPR119 ag 3.
Screening Cc1ccc(NC(=O)c2cc(S(=O)(=O)NCc3ccco3)ccc2F)cc1 returned MITF inh 12, TEAD-YAP inh -1, GPR151 activ 2 and FBW7 activator 0.
Screening CCN(CC)CCCCNc1ncc2cc(-c3cc(OC)cc(OC)c3)c(NC(=O)NC(C)(C)C)nc2n1 returned MITF inh 5, GPR151 activ 5.3*, GPR151 confirm -1 and GPR119 ag 4.
`O=C1NC(=S)S/C1=C\c1cc(O)ccc1Br` gave MITF inh 25, TEAD-YAP inh 3, GPR151 activ 0 and FBW7 activator 0.
For CC(=O)N(CN1C(=O)C2C3c4ccccc4C(c4ccccc43)C2C1=O)c1ccc(Cl)c(Cl)c1 (stereo not drawn) the results were MITF inh -1, TEAD-YAP inh -6, GPR151 activ 0 and FBW7 activator 0.
COc1ccc(OC)c(C2Nc3cc(Cl)c(S(N)(=O)=O)cc3S(=O)(=O)N2)c1 (stereo not drawn) was read as MITF inh -4, TEAD-YAP inh -25, GPR151 activ -2 and FBW7 activator 0.
O=C(CCc1nnc(CCc2c[nH]c3ccccc23)o1)N1CCCCCCC1 was read as MITF inh 0, TEAD-YAP inh -4, GPR151 activ 6.6*, FBW7 activator 0, GPR151 confirm 0 and GPR119 ag 0.
CC1CCC(C(C)C)C(OC(=O)CSc2cccc[n+]2[O-])C1 (stereo not drawn) was read as MITF inh -10, TEAD-YAP inh -13, GPR151 activ 4.9*, FBW7 activator 0, GPR151 confirm -1 and GPR119 ag -5.
CCc1nnc2n1N(C(C)=O)C(c1ccc(Cl)c(Cl)c1)=C(C(C)=O)S2 was read as MITF inh 11, TEAD-YAP inh 17, GPR151 activ 7.1*, FBW7 activator 0, GPR151 confirm 1 and GPR119 ag 2.
For COc1ccc(Oc2ncnc3c2cnn3-c2ccccc2)cc1 the results were MITF inh 10, TEAD-YAP inh -11, GPR151 activ 1 and FBW7 activator 0.
Screening CC1=CC(C)(C)N(C(=O)Nc2ccc(Cl)cc2)c2ccc(C)cc21 returned MITF inh 7, TEAD-YAP inh -11, GPR151 activ -1 and FBW7 activator 0.
`Cc1cccc(N2CCN(C(=O)c3cccnc3SCc3ccccc3Cl)CC2C)c1` (stereo not drawn) gave MITF inh -3, TEAD-YAP inh 10, GPR151 activ 6.8*, FBW7 activator 0, GPR151 confirm 0 and GPR119 ag -8.
Screening COc1cccc(N2C(=O)NC(=O)/C(=C/c3ccc(O)c(O)c3)C2=O)c1 returned MITF inh -24, TEAD-YAP inh -3, GPR151 activ 5.1*, FBW7 activator 0, GPR151 confirm 1 and GPR119 ag 5.
COc1ccc(NC2=CC(=O)CCC2)c(OC)c1 was read as MITF inh 5, TEAD-YAP inh -6, GPR151 activ 7.8*!, FBW7 activator 0, GPR151 confirm 1 and GPR119 ag 8.
`COc1ccccc1C(=O)Nc1ccc(I)cc1Cl` gave MITF inh -23, TEAD-YAP inh -20, GPR151 activ 7.2*, FBW7 activator 0, GPR151 confirm 0 and GPR119 ag 12.
O=C(Nc1nc2ccccc2[nH]1)c1cccc(Br)c1 was read as MITF inh 8, TEAD-YAP inh -27, GPR151 activ -2 and FBW7 activator 0.
Screening CC(C)(C)C1=NN(CC(=O)Nc2nccs2)C(=O)c2cc3ccccc3n2C1 returned MITF inh -16, TEAD-YAP inh -3, GPR151 activ 6.1*, FBW7 activator 0, GPR151 confirm 0 and GPR119 ag 8.
Screening O=C(COC(=O)c1cccc(S(=O)(=O)NCC(F)(F)F)c1)c1ccccc1 returned MITF inh 16, TEAD-YAP inh -9, GPR151 activ 5.6*, FBW7 activator 0, GPR151 confirm -1 and GPR119 ag 0.
`CCOc1ccc2c(c1)-c1c(ssc1=S)C(C)(C)N2C(=O)CSc1nccn1C` gave MITF inh 3, TEAD-YAP inh -9, GPR151 activ -1 and FBW7 activator -1.
For CCCCN(CC)C(=O)c1c[nH]c2ccc(S(=O)(=O)N(C)c3ccc(Cl)cc3F)cc2c1=O the results were MITF inh 0, TEAD-YAP inh 6, GPR151 activ 8.3*, FBW7 activator 0, GPR151 confirm 0 and GPR119 ag -11.
For O=C(COc1ccccc1F)Nc1cccc(NC(=O)COc2ccccc2F)n1 the results were MITF inh 0, TEAD-YAP inh -28, GPR151 activ -3 and FBW7 activator 0.
Screening Cc1nnsc1C(=O)N(C)c1ccccc1 returned MITF inh -10, TEAD-YAP inh -2, GPR151 activ 8.2*, FBW7 activator 0, GPR151 confirm 0 and GPR119 ag -3.
For CC(=O)C1=C(C)N(Cc2ccccc2)C(=O)N[C@H]1c1cccc(F)c1 the results were MITF inh 27, GPR151 activ 6.9*, FBW7 activator 0, GPR151 confirm 0 and GPR119 ag 8.
For CN(C(=O)CN1C(=O)c2ccccc2C1=O)c1ccccc1C(=O)O the results were MITF inh -1, TEAD-YAP inh -2, GPR151 activ 2 and FBW7 activator 0.
COc1cccc(OC)c1C(=O)O/N=C(\N)c1cccc(C)c1 was read as MITF inh 6, TEAD-YAP inh 7, GPR151 activ 3 and FBW7 activator 0.
CCOC(=O)Cn1nnnc1CN(Cc1ccccc1)Cc1cc2cc(C)ccc2[nH]c1=O was read as MITF inh 3, TEAD-YAP inh -18, GPR151 activ 6.4*, FBW7 activator 0, GPR151 confirm -1 and GPR119 ag -15.
Cc1ccccc1Nc1nc(N)nc(COc2ccc([N+](=O)[O-])cc2Cl)n1 was read as MITF inh 6, TEAD-YAP inh -7, GPR151 activ 5.7*, FBW7 activator 0, GPR151 confirm 0 and GPR119 ag 3.
`N#Cc1cccc(NC(=O)COC(=O)c2ccc(Cl)cc2N)c1` gave MITF inh -2, TEAD-YAP inh -4, GPR151 activ -1 and FBW7 activator 0.
`c1c2c(cc3c1OCCO3)C1CN(C2)Cc2cc3c(cc21)OCCO3` gave MITF inh 6, TEAD-YAP inh 10, GPR151 activ 7.4*, FBW7 activator 0, GPR151 confirm 0 and GPR119 ag 0.
CCC(C)NC(=O)COc1ccc(Cl)c(C)c1 (stereo not drawn) was read as MITF inh -13, TEAD-YAP inh -8, GPR151 activ 1 and FBW7 activator 0.
Screening O=C(c1cc(-c2cccc(Cl)c2)nc2ccccc12)N1CCOCC1 returned MITF inh -10, TEAD-YAP inh 7, GPR151 activ 11*, FBW7 activator 0, GPR151 confirm -1 and GPR119 ag -3.
